HTT ATP protect = qHTS Multiplex Assay to Identify Dual Action Probes in a Cell Model of Huntington: Cytoprotection (ATP); PC12 HTT-Q103 induced, cytoprotection, ATP luminescence, 40 h; Potency, µM (doses to about 56.4 µM), usual class: activators; 0.14% of 230,000 active; AID 1471, 2008; further: nearly all actives have a fitted effect of over 45% in size
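Stable PC12 Q103-GFP cells in serum-supplemented, phenol red-free DMEM; induction by tebufenozide at 100 nM final; compound dose series; cell viability quantified luminescently from ATP.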
JMJD2E inh = qHTS Assay for Inhibitors of Human Jumonji Domain Containing 2E (JMJD2E) | Lysine-specific demethylase 4E (Homo sapiens), B2RXH2 | AID 2147, 2009 | Potency, µM (doses to about 57.1 µM), hits mostly inhibitors | 1.6% of 230,000 active | JMJD2E catalytic domain, FDH-coupled NADH fluorescence (FDH is formaldehyde dehydrogenase); further: nearly all actives have a fitted effect of over 50% in size
Target sequence (B2RXH2 1-337 limits assumed): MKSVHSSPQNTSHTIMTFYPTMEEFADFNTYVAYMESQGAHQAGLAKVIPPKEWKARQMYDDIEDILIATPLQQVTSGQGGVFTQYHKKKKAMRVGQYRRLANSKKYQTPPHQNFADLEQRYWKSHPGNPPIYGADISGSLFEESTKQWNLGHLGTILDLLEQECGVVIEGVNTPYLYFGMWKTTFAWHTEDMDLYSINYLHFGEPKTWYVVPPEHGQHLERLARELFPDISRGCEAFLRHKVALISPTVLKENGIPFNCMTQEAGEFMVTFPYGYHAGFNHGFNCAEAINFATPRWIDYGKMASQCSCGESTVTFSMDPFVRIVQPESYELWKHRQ
HttQ103 aggreg = qHTS Multiplex Assay to Identify Dual Action Probes in a Cell Model of Huntington: Aggregate Formation (GFP); PC12 HttQ103-GFP aggregates, Acumen cytometry, 40 h; Potency, µM (highest dose often 46.1 µM), most hits filed as inhibitors; 1.1% of 220,000 active; AID 1688, 2009; further: nearly all actives have a fitted effect of over 60% in size
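PC12/HTTQ103-GFP, ecdysone-inducible; teb 100 nM; cpd qHTS titration; GFP aggregates read on laser cytometer, Ex 488/Em 500-530 nm.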
VDR inhibitor = Inhibitors of the vitamin D receptor (VDR): qHTS | Vitamin D3 receptor (Homo sapiens), P11473 | VDR-SRC2-3 peptide fluorescence polarization, 2 h | Potency, µM, most hits filed as inhibitors | 0.93% of 400,000 active
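Two reagent solutions held at 4 deg C in the dark were dispensed, compounds pinned at 23 nl, and the mixture incubated 2 h at room temperature. Read-out: fluorescence polarization of VDR–SRC2-3 peptide binding.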
GoLoco inh red = qHTS Assay for Inhibitors of RGS12 GoLoco Motif Activity (Red Fluorophore) | 0.44% of 230,000 active | Gai1:RGS12 GoLoco peptide FP, rhodamine, 10 min | Guanine nucleotide-binding protein G(i) subunit alpha-1 (Homo sapiens), P63096 | Potency, µM (titrated, usually from 61.6 µM), most hits filed as inhibitors; active means well fitted inhibition curve with a large enough effect, not every such curve was filed as active; inactive means no such curve, though single readings can be large or run the other way; further: nearly all actives have a fitted effect of over 30% in size
Target sequence (P63096 whole entry, looked up): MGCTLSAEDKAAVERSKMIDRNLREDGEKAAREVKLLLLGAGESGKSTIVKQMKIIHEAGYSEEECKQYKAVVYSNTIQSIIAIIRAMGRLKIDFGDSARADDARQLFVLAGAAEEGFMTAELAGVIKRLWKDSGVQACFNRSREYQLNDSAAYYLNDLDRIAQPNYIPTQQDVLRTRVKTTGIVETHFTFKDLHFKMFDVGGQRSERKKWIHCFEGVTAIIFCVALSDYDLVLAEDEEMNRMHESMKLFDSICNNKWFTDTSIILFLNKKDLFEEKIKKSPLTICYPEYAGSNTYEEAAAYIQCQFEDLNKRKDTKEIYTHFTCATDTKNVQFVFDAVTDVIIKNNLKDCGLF
Coupling enz = qHTS Assay for Inhibitors of Fructose-1,6-bisphosphate Aldolase from Giardia Lamblia: Coupling assay counterscreen; coupling enzyme system counterscreen, AmpLite Red fluorescence; activity change, negative = inhibition, % at 58.2 µM, hits read low; 0.67% of 290,000 active; AID 2472, 2010; in the data active means activity change below about -30%
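Final compound at 57.5 uM, incubated 10 min at RT with coupling enzyme reagent (glyceraldehyde-3-phosphate), then 20 min with substrate and AmpLite Red detection. Fluorescence read at 525/598 nm; tests interference with the coupling assay, not aldolase inhibition.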
USP1 UbRho = Inhibitors of USP1/UAF1: Hit Validation in Primary Assay | Potency, µM (titrated, usually from 114 µM), most hits filed as inhibitors | 50% of 50 active | Ub-Rhodamine cleavage, fluorescence kinetic read | AID 540327, 2011 | shares compounds with VDR inhibitor
VDR confirm = qHTS for Inhibitors of the vitamin D receptor (VDR): Hit Validation in Primary Screen; shares compounds with VDR inhibitor; VDR-coactivator inhibition assay, qHTS confirmation; Potency, µM, usual class: inhibitors; 89% of 840 active; AID 602199, 2012
VDR FP = qHTS for Inhibitors of the vitamin D receptor (VDR): Hit Validation using a Fluorescein Assay; shares compounds with VDR inhibitor; VDR-coactivator binding, fluorescein fluorescence polarization; Potency, µM (doses to about 57.1 µM), most hits filed as inhibitors; 48% of 840 active
VDR bla reporter = qHTS for Inhibitors of the vitamin D receptor (VDR): Hit Validation using a Beta-Lactamase Assay; Potency, µM (top dose mostly 46.1 µM), most hits filed as inhibitors; VDR beta-lactamase reporter cells, FRET ratio; cells co-treated with VDR agonist LG190178; 23% of 840 active; shares compounds with VDR inhibitor
VDR viability = qHTS for Inhibitors of the vitamin D receptor (VDR): Hit Validation using a Cytotoxicity Assay. cytotoxicity counter-screen, cell viability, qHTS. 18% of 840 active. Potency, µM (doses to about 48.3 µM), usual class: cytotoxic. shares compounds with VDR inhibitor. AID 602204, 2012; further: nearly all actives have a fitted effect of over 75% in size
Hits are given with their value; [ ] = another dose, or the depositor's remark. Sampled rows, rich in hits. Any-hit rate of the full collection: about 2.3%. Unless noted, the call rests on the fitted dose curve; in most records, active means well fitted curve in the direction sought with a large enough effect; inconclusive means small, poorly fitted or top-dose-only effect, or another doubt; inactive means no such curve, though single readings can be large; an effect the other way counts as inactive or inconclusive.

Screening COc1cc(OC)cc(C(=O)c2c(C)c(C#N)c3ccccn23)c1 returned VDR inhibitor inactive and Coupling enz inactive.
`CC1=C(C)CS(=O)N(S(=O)(=O)c2ccccc2)C1` (stereo unspecified) gave HTT ATP protect inconclusive, JMJD2E inh inactive, HttQ103 aggreg inconclusive, VDR inhibitor 3.16µM, GoLoco inh red inactive, Coupling enz inactive, VDR confirm 3.77, VDR FP inconclusive, VDR bla reporter inactive and VDR viability inactive.
Screening O=C(NCC1CCCO1)/C(=C\c1ccccc1F)NC(=O)c1ccccc1 (stereo unspecified) returned VDR inhibitor inactive and Coupling enz inactive.
For CCOC(=O)c1ccc(Nc2ncnc3ccc(C)cc23)cc1 the results were HTT ATP protect inactive, JMJD2E inh inconclusive, HttQ103 aggreg inactive, VDR inhibitor inactive, GoLoco inh red inactive and Coupling enz inactive.
Cc1onc(-c2ccccc2)c1C(=O)OCCOc1ccccc1F was read as VDR inhibitor inconclusive and Coupling enz inactive.
Screening CC(=O)Nc1ccc(-c2cn3ccsc3n2)cc1 returned HTT ATP protect inactive, JMJD2E inh inactive, HttQ103 aggreg inactive, VDR inhibitor inactive, GoLoco inh red inactive and Coupling enz inactive.
Screening O=C(N/N=C/c1c[nH]c2ccccc12)c1cccc([N+](=O)[O-])c1 returned HTT ATP protect inactive[10 µM], JMJD2E inh inactive, HttQ103 aggreg inactive, VDR inhibitor inactive, GoLoco inh red inactive and Coupling enz inactive.
Screening CSc1nnc(NC(=O)c2nc(S(=O)(=O)Cc3cccc(C)c3)ncc2Cl)s1 returned VDR inhibitor 14µM, VDR confirm 4.2, VDR FP inconclusive, VDR bla reporter 5.8µM and VDR viability 16µM.
`CCCCCC1C(=O)N2C=C(c3ccccc3)c3ccccc3N2C1=O` (stereo unspecified) gave VDR inhibitor 22.4µM, VDR confirm 4.74, VDR FP 3.98µM, VDR bla reporter inactive and VDR viability inactive.
Screening O=C(CSc1ccccc1)Nc1nnc(COc2ccc(Cl)cc2)s1 returned HTT ATP protect inactive[10 µM], JMJD2E inh inactive, HttQ103 aggreg inactive, VDR inhibitor 39.8µM, GoLoco inh red inactive, Coupling enz inactive, VDR confirm 2.99, VDR FP inconclusive, VDR bla reporter inactive and VDR viability inactive.
For CCCN1C/C(=C/c2cccc([N+](=O)[O-])c2)C(=O)/C(=C/c2cccc([N+](=O)[O-])c2)C1 the results were HTT ATP protect inactive, JMJD2E inh inactive, HttQ103 aggreg inactive, VDR inhibitor inconclusive, GoLoco inh red inactive and Coupling enz inactive.
For CCOC(=O)COc1ccc(Br)cc1/C=C\c1[nH]c(=O)[nH]c(=O)c1[N+](=O)[O-] the results were HTT ATP protect inactive[0.074 µM], JMJD2E inh inactive, HttQ103 aggreg inactive, VDR inhibitor 22µM, GoLoco inh red inactive, Coupling enz inactive, VDR confirm 4.2, VDR FP 3.2µM, VDR bla reporter inconclusive and VDR viability inconclusive.
Screening COc1ccc(C(=O)n2nnc3ccccc32)cc1OC returned JMJD2E inh inactive, HttQ103 aggreg inactive, VDR inhibitor 50µM, GoLoco inh red inactive, Coupling enz inactive, VDR confirm inconclusive, VDR FP inconclusive, VDR bla reporter inactive and VDR viability inactive.
`CCOC(=O)/C(=C/c1ccc(OC(F)F)cc1)C1=Nn2c(nnc2-c2ccc(Cl)cc2)SC1` gave VDR inhibitor 8.9µM, VDR confirm 3.4, VDR FP 3.5µM, VDR bla reporter inconclusive and VDR viability 21µM.
Screening CC1=NNC(=O)/C1=C\c1cn(-c2ccccc2)nc1-c1cccs1 returned HTT ATP protect inactive[10 µM], JMJD2E inh inactive, HttQ103 aggreg inconclusive, VDR inhibitor 10µM, GoLoco inh red inactive, Coupling enz inactive, VDR confirm 3.77, VDR FP inconclusive, VDR bla reporter 16.4µM and VDR viability 9.2µM.
Screening OCCN1CCN(CC/C=C2/c3ccccc3Sc3ccc(C(F)(F)F)cc32)CC1 returned HTT ATP protect inactive, JMJD2E inh inactive, HttQ103 aggreg inconclusive, VDR inhibitor inconclusive, GoLoco inh red inactive, Coupling enz inactive and USP1 UbRho inconclusive.
For CCOC(=O)COc1ccc(Br)cc1/C=C/c1[nH]c(=O)[nH]c(=O)c1[N+](=O)[O-] the results were HTT ATP protect inactive, JMJD2E inh inconclusive, HttQ103 aggreg inconclusive, VDR inhibitor 14µM, GoLoco inh red inactive, Coupling enz inactive, VDR confirm 3.8, VDR FP inconclusive, VDR bla reporter inactive and VDR viability inconclusive.
CC1=NNC(=O)/C1=C\c1cn(-c2ccccc2)nc1-c1ccc(F)cc1 was read as HTT ATP protect inactive, JMJD2E inh inconclusive, HttQ103 aggreg inconclusive, VDR inhibitor 44.7µM, GoLoco inh red inactive, Coupling enz inactive, VDR confirm 7.52, VDR FP inconclusive, VDR bla reporter 14.6µM and VDR viability 7.31µM.
NNC(=O)c1oc2nc(-c3cccs3)cc(-c3ccco3)c2c1N was read as Coupling enz inactive.
